Inconclusive results are not listed. Calls of active or inactive are those of the source. How the source made its calls, unless noted: active means hit-call score of the fitted dose curve at least 0.9, where 1 is the maximum; inconclusive means response in the unintended direction; inactive means score below 0.9.
Experiments:
[1] = target: Nucleoli Translocation, AR (gene 367) (UniProt P10275); assay: UPITT_HCI_U2OS_AR_TIF2_Nucleoli_Antagonist: University of Pittsburgh U2OS Androgen Receptor-Transcriptional Intermediary Factor 2 (AR-TIF2) Antagonism High Content Imaging Assay for Nucleoli Translocation (AID 2283997)
Nucleoli Translocation, AR (gene 367), sequence (P10275 whole entry, looked up): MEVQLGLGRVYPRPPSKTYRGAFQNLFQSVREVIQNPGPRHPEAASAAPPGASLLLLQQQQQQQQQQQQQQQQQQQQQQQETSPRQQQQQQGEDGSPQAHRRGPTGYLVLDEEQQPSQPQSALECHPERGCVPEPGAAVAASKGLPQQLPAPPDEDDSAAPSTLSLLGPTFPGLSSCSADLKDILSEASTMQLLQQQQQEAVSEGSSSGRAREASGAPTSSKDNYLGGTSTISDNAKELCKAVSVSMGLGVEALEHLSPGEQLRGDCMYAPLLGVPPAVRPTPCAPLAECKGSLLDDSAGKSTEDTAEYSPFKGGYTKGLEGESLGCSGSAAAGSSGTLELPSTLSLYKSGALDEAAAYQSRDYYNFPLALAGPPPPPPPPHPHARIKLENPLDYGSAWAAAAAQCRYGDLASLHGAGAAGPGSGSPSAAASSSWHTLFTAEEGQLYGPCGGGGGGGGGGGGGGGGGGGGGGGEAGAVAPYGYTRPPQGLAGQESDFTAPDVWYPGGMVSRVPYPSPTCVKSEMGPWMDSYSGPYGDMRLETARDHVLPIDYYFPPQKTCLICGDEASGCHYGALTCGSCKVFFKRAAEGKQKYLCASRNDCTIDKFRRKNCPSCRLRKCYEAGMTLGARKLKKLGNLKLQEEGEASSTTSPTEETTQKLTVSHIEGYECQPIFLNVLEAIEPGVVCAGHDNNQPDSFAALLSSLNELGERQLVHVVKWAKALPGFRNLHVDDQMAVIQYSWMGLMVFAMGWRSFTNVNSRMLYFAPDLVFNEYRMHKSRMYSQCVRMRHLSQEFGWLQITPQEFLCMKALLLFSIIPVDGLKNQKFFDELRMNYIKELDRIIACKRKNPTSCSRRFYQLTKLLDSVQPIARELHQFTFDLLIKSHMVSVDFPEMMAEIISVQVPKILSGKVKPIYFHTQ
Procedure, shortened: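 Antagonism is read as loss of nucleolar AR-RFP signal relative to DHT, imaged in U2OS cells also carrying GFP-TIF2. Compounds screened at 20 uM final, 0.2% DMSO; primary actives retested in triplicate.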

[2] = target: Nucleoli Translocation, AR (gene 367) (UniProt P10275); assay: UPITT_HCI_U2OS_AR_TIF2_Nucleoli_Agonist: University of Pittsburgh U2OS Androgen Receptor-Transcriptional Intermediary Factor 2 (AR-TIF2) Agonism High Content Imaging Assay for Nucleoli Translocation (AID 2283998)
Procedure, shortened: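 U2OS cells expressing RFP-tagged human AR and GFP-tagged TIF2; red fluorescence in nucleoli quantified by high-content imaging. Primary screen at 20 uM final (0.2% DMSO); concentration-response 0.195–50 uM (0.5% DMSO), fitted upward versus DMSO.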

[3] = target: Ratio of Nucleoli Translocation and Cytoplasm, AR (gene 367) (UniProt P10275); assay: UPITT_HCI_U2OS_AR_TIF2_Nucleoli_Cytoplasm_Ratio_Antagonist: University of Pittsburgh U2OS Androgen Receptor-Transcriptional Intermediary Factor 2 (AR-TIF2) Antagonism High Content Imaging Assay for Ratio of Nucleoli Translocation and Cytoplasm (AID 2283999);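 further: antagonists lower the DHT-driven ratio of nucleolar to cytoplasmic red signal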
Ratio of Nucleoli Translocation and Cytoplasm, AR (gene 367), sequence (P10275 whole entry, looked up): as above
Procedure, shortened: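 Compounds were added to U2OS cells carrying red-fluorescent AR and green-fluorescent TIF2, first at 20 uM, with hits confirmed in triplicate and titrated from 0.195 to 50 uM. Nucleolar versus cytoplasmic AR-RFP fluorescence was then quantified by imaging, with analysis relative to DHT.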

[4] = target: Ratio of Nucleoli Translocation and Cytoplasm, AR (gene 367) (UniProt P10275); assay: UPITT_HCI_U2OS_AR_TIF2_Nucleoli_Cytoplasm_Ratio_Agonist: University of Pittsburgh U2OS Androgen Receptor-Transcriptional Intermediary Factor 2 (AR-TIF2) Agonism High Content Imaging Assay for Ratio of Nucleoli Translocation and Cytoplasm (AID 2284000);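 further: hits raise the red nucleolar to cytoplasm ratio above vehicle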
Procedure, shortened: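 Compounds tested at 20 uM final in primary screen (0.2% DMSO) and 0.195-50 uM final in dose-response (0.5% DMSO). Imaging of human U2OS cells bearing RFP-AR and GFP-TIF2; endpoint is nucleoli/cytoplasm red signal ratio, positive direction relative to DMSO.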

[5] = CEETOX_H295R_ESTRADIOL_noMTC: CeeTox H295R High-throughput Steroidogenesis Assay for Estradiol, maximum tolerated concentration (MTC) filtered results only (AID 2283919; active means hit-call score of the fitted dose curve at least 0.9, where 1 is the maximum; inactive means score below 0.9); settings: actives raise or lower the signal
Procedure, shortened: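 Readout: dansyl-derivatized estradiol quantified by LC-MS/MS in medium from H295R cells dosed 48 h (0.1% DMSO) following 48 h forskolin (10 uM) prestimulation. Gain or loss of signal fitted against DMSO; no MTC filtering applied.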

[6] = CEETOX_H295R_PROG_noMTC: CeeTox H295R High-throughput Steroidogenesis Assay for Progesterone (PROG), maximum tolerated concentration (MTC) filtered results only (AID 2283920; active means hit-call score of the fitted dose curve at least 0.9, where 1 is the maximum; inactive means score below 0.9); settings: actives raise or lower the signal
Procedure, shortened: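 Progesterone secreted into medium was measured by HPLC-MS/MS after MTBE extraction, following 48 h chemical exposure (0.1% DMSO) of forskolin-prestimulated (10 uM, 48 h) H295R adrenal cells. Gain or loss fitted against DMSO; no MTC filtering.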

[7] = CEETOX_H295R_ESTRONE_noMTC: CeeTox H295R High-throughput Steroidogenesis Assay for Estrone, maximum tolerated concentration (MTC) filtered results only (AID 2283921; active means hit-call score of the fitted dose curve at least 0.9, where 1 is the maximum; inactive means score below 0.9); settings: actives raise or lower the signal
Procedure, shortened: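 Estrone in spent medium, quantified by tandem MS following dansyl chloride derivatization, after 48 h chemical exposure (0.1% DMSO) of forskolin-prestimulated (10 uM, 48 h) H295R cells; concentrations not MTC-filtered, bidirectional fit against DMSO.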

[8] = CEETOX_H295R_TESTO_noMTC: CeeTox H295R High-throughput Steroidogenesis Assay for Testosterone (TESTO), maximum tolerated concentration (MTC) filtered results only (AID 2283924; active means hit-call score of the fitted dose curve at least 0.9, where 1 is the maximum; inactive means score below 0.9); settings: actives raise or lower the signal
Procedure, shortened: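 Medium testosterone, measured by HPLC-MS/MS after liquid-liquid extraction, was fitted in both directions relative to DMSO without MTC filtering. Adrenal H295R cells received 48 h chemical exposure (0.1% DMSO final) after 48 h forskolin (10 uM) prestimulation; viability by MTT.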

[9] = target: Thyroid hormone receptor alpha (Rattus norvegicus) + Thyroid hormone receptor beta (Rattus norvegicus) (UniProt P18113+P63059); assay: TOX21_TR_LUC_GH3_Agonist_Followup: Tox21 GH3 Thyroid Hormone Receptor Agonism Luciferase Follow-Up Assay (AID 2283939)
Thyroid hormone receptor alpha (Rattus norvegicus) + Thyroid hormone receptor beta (Rattus norvegicus), sequence (P63059 whole entry, looked up): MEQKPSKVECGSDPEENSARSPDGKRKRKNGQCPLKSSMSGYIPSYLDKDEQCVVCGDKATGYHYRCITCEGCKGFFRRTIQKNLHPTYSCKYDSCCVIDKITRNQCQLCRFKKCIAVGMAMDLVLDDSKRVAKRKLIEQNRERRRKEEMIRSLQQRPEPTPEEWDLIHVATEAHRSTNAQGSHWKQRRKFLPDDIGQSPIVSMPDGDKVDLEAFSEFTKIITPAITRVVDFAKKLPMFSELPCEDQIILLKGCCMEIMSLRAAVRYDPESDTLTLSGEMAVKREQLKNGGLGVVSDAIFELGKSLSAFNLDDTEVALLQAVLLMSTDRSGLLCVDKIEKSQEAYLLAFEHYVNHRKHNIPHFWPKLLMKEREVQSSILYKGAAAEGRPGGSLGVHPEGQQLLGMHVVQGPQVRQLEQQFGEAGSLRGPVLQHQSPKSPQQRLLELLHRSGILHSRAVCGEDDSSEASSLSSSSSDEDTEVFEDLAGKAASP
Thyroid hormone receptor alpha (Rattus norvegicus) + Thyroid hormone receptor beta (Rattus norvegicus), sequence (P18113 whole entry, looked up): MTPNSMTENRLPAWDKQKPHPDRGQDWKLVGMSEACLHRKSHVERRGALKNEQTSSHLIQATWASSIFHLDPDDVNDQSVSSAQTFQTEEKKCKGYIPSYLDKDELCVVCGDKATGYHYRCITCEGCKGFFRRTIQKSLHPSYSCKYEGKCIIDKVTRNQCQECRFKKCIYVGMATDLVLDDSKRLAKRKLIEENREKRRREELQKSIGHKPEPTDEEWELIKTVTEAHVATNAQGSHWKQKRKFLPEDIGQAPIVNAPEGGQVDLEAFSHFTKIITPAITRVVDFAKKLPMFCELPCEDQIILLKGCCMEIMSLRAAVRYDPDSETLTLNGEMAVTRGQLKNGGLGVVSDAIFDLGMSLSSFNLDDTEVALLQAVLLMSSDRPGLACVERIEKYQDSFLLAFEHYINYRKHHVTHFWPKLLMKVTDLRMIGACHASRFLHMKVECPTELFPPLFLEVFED
Procedure, shortened: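 Agonist-mode confirmatory run: 15 concentrations (5 nM to 92 uM final) on GH3 rat pituitary cells, 24 h at 37C/5% CO2, T3 as positive control. Luminescence read with ONE-Glo after 30 min.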

THRA (gene 7067) = THRA (gene 7067) (UniProt P10827); assay: TOX21_TRA_COA_Agonist_Followup_ratio: Tox21 Thyroid Hormone Receptor alpha Agonism through Coactivator Recruitment Follow-Up Assay, Ratio (AID 2283948; active means hit-call score of the fitted dose curve at least 0.9, where 1 is the maximum; inactive means score below 0.9)
THRA (gene 7067), sequence (P10827 whole entry, looked up, the tested form may be a part): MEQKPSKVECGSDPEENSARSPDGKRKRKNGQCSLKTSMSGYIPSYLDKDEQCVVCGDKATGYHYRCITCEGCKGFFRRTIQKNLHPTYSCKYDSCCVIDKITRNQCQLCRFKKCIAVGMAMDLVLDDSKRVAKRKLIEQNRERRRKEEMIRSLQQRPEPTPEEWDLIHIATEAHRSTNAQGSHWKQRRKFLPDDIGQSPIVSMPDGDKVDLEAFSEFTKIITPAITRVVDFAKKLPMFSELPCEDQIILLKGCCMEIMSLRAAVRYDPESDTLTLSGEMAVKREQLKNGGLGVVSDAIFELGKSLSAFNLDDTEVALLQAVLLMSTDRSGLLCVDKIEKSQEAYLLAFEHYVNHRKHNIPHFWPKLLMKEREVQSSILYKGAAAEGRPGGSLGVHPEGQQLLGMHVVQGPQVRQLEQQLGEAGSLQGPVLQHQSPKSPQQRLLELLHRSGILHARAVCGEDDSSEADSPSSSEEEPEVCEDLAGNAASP
Procedure, shortened: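 Cell-free TR-FRET: GST-tagged TRα LBD (2.5 nM) with 0.10% BSA and compound, then fluorescein-SRC-2 peptide (200 nM) and Tb-anti-GST antibody (2 nM). Readout 520:495 nm ratio (ex 340 nm), normalized to DMSO (0%) and T3 (100%).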

THRB (gene 7068) [10] = target: THRB (gene 7068) (UniProt P10828); assay: TOX21_TRB_BLA_Agonist_Followup_ratio: Tox21 Thyroid Hormone Receptor beta Agonism Beta-lactamase (BLA) Follow-Up Assay, Ratio (AID 2283954)
THRB (gene 7068), sequence (P10828 whole entry, looked up, the tested form may be a part): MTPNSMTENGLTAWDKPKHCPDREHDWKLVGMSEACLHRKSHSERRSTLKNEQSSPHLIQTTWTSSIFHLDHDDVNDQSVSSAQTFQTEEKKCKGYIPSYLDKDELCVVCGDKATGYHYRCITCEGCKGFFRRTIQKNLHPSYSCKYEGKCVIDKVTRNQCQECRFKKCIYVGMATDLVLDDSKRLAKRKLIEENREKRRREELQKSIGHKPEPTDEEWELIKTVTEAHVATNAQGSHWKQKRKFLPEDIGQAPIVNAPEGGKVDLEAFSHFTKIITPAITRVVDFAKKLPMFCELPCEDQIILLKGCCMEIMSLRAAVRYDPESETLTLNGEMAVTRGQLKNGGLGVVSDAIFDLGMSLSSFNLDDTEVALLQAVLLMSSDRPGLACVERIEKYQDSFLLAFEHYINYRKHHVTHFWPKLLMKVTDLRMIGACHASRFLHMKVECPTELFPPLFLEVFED
Procedure, shortened: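 Agonist mode: compounds (11-point, triplicate) incubated 18 h with HEK293T cells carrying GAL4-DBD/human TRβ-LBD and UAS-β-lactamase. Blue/green (460/530 nm) FRET ratio read after 2 h CCF4-AM loading; CellTiter-Glo viability run in the same plates.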

THRB (gene 7068) [11] = target: THRB (gene 7068) (UniProt P10828); assay: TOX21_TRB_COA_Agonist_Followup_ratio: Tox21 Thyroid Hormone Receptor beta Agonism through Coactivator Recruitment Follow-Up Assay, Ratio (AID 2283963; active means hit-call score of the fitted dose curve at least 0.9, where 1 is the maximum; inactive means score below 0.9)
Procedure, shortened: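 Agonism is measured as coactivator recruitment in a purified-protein TR-FRET format, using GST-TRβ LBD at 5.0 nM, fluorescein-SRC-2 peptide at 200 nM and Tb-labeled anti-GST antibody at 2 nM. Values are 520:495 nm ratios relative to DMSO (0%) and T3 (100%).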

[12] = target: Retinoic acid receptor RXR-alpha (Homo sapiens) (UniProt P19793); assay: TOX21_TR_RXR_BLA_Agonist_Followup_ratio: Tox21 Thyroid Hormone Receptor beta Retinoid X Receptor alpha (RXRa) Agonism Beta-lactamase (BLA) Follow-Up Assay, Ratio (AID 2283968)
Retinoic acid receptor RXR-alpha (Homo sapiens), sequence (P19793 whole entry, looked up): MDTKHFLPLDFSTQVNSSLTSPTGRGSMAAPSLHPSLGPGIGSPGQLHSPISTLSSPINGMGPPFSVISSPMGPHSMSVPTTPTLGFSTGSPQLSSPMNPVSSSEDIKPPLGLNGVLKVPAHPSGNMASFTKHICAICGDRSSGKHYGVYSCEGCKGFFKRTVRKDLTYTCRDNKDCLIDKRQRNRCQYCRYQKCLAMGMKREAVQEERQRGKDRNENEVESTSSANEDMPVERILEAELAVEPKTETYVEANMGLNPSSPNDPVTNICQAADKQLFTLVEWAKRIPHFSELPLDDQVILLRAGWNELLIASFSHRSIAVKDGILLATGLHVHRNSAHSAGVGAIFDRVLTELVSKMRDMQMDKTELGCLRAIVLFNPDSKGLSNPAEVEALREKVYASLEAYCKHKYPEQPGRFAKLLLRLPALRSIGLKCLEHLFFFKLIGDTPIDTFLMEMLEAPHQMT
Procedure, shortened: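 Cells were first allowed to attach for 5 h, after which compounds in DMSO were pinned at 11 concentrations and incubated 16 h at 37C. LiveBLAzer CCF4-AM substrate was then added for 2 h at room temperature before reading 460 and 530 nm fluorescence.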

[13] = TOX21_TR_RXR_BLA_Agonist_Followup_viability: Viability Assessment in the Tox21 Thyroid Hormone Receptor beta Retinoid X Receptor alpha (RXRa) Agonism Beta-lactamase (BLA) Follow-Up Assay (AID 2283970)
Procedure, shortened: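 Viability counter-screen run alongside the RXRa bla follow-up: HEK293T reporter cells were treated for 16h at 37C in stripped-serum medium, then ATP was quantified by luciferase-coupled CellTiter-Glo. Decreased signal relative to DMSO marked cytotoxicity.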

Measured: AC50

CC(CCO)CC(C)(C)C (stereo not drawn)
inactive: [1] | [2] | [3] | [4]

CC(C)(CO)CO
inactive: [2] | [4]

CCOc1ccc(NC(C)=O)cc1
inactive: [1] | [2] | [3] | [4]

CC(C)(C)c1cccc(O)c1
active: [2] 30.6 µM | [4] 50 µM
inactive: [1] | [3]

COc1cc(OC)c2ccc(=O)oc2c1
inactive: [5] | [6] | [7] | [8] | [1] | [3]

CCCCCCC(C)O (stereo not drawn)
inactive: [9] | THRA (gene 7067) | THRB (gene 7068) [10] | THRB (gene 7068) [11] | [12] | [13]

CCCCCCCCCCOC(=O)c1ccccc1C(=O)OCCCCCCCC
active: [6] 39.1 µM | [8] 43 µM
inactive: [5] | [7] | [1] | [2] | [4]

FC(F)(F)c1ccc(Cl)c(Cl)c1
inactive: [1] | [3] | [4]

CCO[Si](CC)(OCC)OCC
inactive: [1] | [2] | [3] | [4]

CC1COC(=O)O1 (stereo not drawn)
inactive: [1] | [2] | [4]
